Compounds without any hit were thinned out: in the full panel of roughly 83,000, 20% have a hit.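 Interpretation: 100, growth as untreated; towards 0, rising growth inhibition; 0, no net growth; 0 to -100, cell death. Compounds scoring below 10 were considered active.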 A number with no mark means an inactive call. Calls of active or inactive are those of the source.
The compounds below were run on T-47D breast (assay: NCI-60 one-dose screen, 48 h (100 = growth as untreated, 0 = no growth, -100 = all killed)). Details: 10 µM unless noted.

SMILES	growth
Cn1c(=O)cc2c3c(c(NCCCO)ccc31)C(=O)c1ccccc1-2	51.8%
O=C(OC(CO)C(=O)NC12CC3CC(CC(C3)C1)C2)c1ccc(Cl)cc1 (centres undefined)	92.8%
N#Cc1nc(-c2ccc(F)cc2)oc1S(=O)(=O)N1CCCCC1	2.97% (active)
COC1/C=C/OC2(C)Oc3c(C)c(O)c4c(O)c(c(/C=N/Nc5ccc([N+](=O)[O-])cc5[N+](=O)[O-])c(O)c4c3C2=O)NC(=O)C(C)=C/C=C/C(C)C(O)C(C)C(O)C(C)C(OC(C)=O)C1C (centres undefined)	-31.2% (active)
O=C1c2c(c3c4ccccc4[nH]c3c3ccc4ccccc4c23)C(=O)N1CCN1CCOCC1	18.6%
NC(=O)c1cc(I)ccc1NC(=O)/C=C/c1ccccc1	122%
COC(=O)c1c2c(c(C)[n+]([O-])c1C)C(=O)C(NCc1cccc(OC)c1)=CC2=O	11.5%
COc1ccc(CNc2c3ccccc3nc3ccccc23)cc1	44.9%
N=C(N)c1ccc(-c2ccc(-c3ccc(Cl)c(Cl)c3)s2)nc1	56.2%
Nc1c(C(=O)Nc2ccccc2F)sc2nc3c(cc12)CCCC3	41.9%
Cc1ccc2c(n1)C(=O)C(Br)=C(C1CCCC1)C2=O	90%
N#CC1=C(N)Oc2c(sc3c(Br)cccc23)C1c1ccc(Cl)cc1 (centres undefined)	26.3%
COc1ccc(/C=C(\C#N)n2nnc3cc(F)c(F)cc32)cc1	23.1%
COc1cc(NS(=O)(=O)c2ccc(-c3cnc(C4CC4)o3)cc2)ccc1F	33.6%
